Fam108B inh – mouse Fam108B serine hydrolase inhibitors, primary screen, counter-screen for RBBP9 inhibitor project, biochemical, fluorescence polarization; recombinant Fam108B, FP-Rh probe fluorescence polarization; inhibition, % at 9.51 µM; 300,000 compounds, 0.33% hits; AID 1947, 2009;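 active = inhibition above the screen mean inhibition plus 3 SD, computed separately per campaign, cut at about 18% in these data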;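 also: inhibitors lower polarization as less probe binds the enzyme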
PAFAH1B3 FP inh – PAFAH1B3 enzyme inhibitors, primary screen, biochemical, fluorescence polarization, human | inhibition, % at 3.39 µM | 340,000 compounds, 0.28% hits | AID 492972, 2010 | Platelet-activating factor acetylhydrolase IB subunit alpha1 (Homo sapiens), Q15102 | recombinant PAFAH1B3, FP-rhodamine probe;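 active = inhibition above the screen-wide average of all tested compounds plus 3 SD, cut at about 25% in these data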;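 also: 0% = enzyme with DMSO only and 100% = wells lacking PAFAH1B3 protein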
PAFAH1B2 inh – PAFAH1B2 enzyme inhibitors, primary screen, biochemical, fluorescence polarization, human; 340,000 compounds, 1.2% hits; inhibition, % at 3.39 µM; AID 492953, 2010; Platelet-activating factor acetylhydrolase IB subunit alpha2 (Homo sapiens), P68402; recombinant PAFAH1B2, FP-rhodamine activity probe;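 active = inhibition above the mean of all tested compounds plus 3 SD, cut at about 24% in these data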;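 also: 0% = enzyme with DMSO and 100% = wells lacking PAFAH1B2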
Target sequence (P68402 whole entry, looked up): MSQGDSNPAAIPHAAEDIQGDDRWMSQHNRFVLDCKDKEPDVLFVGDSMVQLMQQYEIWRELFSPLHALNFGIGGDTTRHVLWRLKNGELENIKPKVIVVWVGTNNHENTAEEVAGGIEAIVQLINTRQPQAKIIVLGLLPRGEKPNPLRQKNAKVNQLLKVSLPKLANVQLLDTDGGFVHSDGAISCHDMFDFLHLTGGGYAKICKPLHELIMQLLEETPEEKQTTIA
PME-1 inh – PME-1 inhibitors via competitive probe labeling, primary screen, biochemical, fluorescence polarization, FP-Rh probe, HTS; Protein phosphatase methylesterase 1 (Homo sapiens), Q9Y570; recombinant PME-1; inhibition, % at 5.9 µM; 320,000 compounds, 0.53% hits; AID 2130, 2009;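 active = inhibition above the campaign mean of all compounds plus 3 SD, cut at about 26% in these data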;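 also: competitive labeling of PME-1 active site by serine hydrolase directed probe; 0% = PME-1 with DMSO and 100% = wells lacking PME-1 enzyme; inhibitors block probe labeling so polarization falls and inhibition rises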
pPAFAH inh – pPAFAH enzyme inhibitors, primary screen, biochemical, fluorescence polarization, human. Platelet-activating factor acetylhydrolase (Homo sapiens), Q13093. recombinant pPAFAH, FP-rhodamine probe fluorescence polarization. inhibition, % at 3.39 µM. 330,000 compounds, 1.5% hits. AID 463082, 2010;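 active = inhibition above the mean inhibition across the screen plus 3 SD, cut at about 25% in these data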;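 also: inhibitors block binding of the rhodamine activity-based probe so polarization drops; 0% = enzyme with DMSO and 100% = wells lacking pPAFAH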
Target sequence (Q13093 whole entry, looked up): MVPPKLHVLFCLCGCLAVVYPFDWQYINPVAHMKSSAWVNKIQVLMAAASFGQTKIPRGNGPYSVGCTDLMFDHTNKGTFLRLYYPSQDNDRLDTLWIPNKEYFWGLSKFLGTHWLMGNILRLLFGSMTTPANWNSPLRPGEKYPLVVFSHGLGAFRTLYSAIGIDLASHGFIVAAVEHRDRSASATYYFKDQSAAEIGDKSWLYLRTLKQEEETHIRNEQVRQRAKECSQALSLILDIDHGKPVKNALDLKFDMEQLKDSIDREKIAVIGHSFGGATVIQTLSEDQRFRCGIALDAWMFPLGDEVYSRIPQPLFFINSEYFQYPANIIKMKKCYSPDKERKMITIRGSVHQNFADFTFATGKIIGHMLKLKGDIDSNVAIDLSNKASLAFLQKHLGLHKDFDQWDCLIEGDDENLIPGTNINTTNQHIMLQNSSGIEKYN
PAFAH2 FP inh – PAFAH2 enzyme inhibitors, primary screen, biochemical, fluorescence polarization, human; Platelet-activating factor acetylhydrolase 2, cytoplasmic (Homo sapiens), Q99487; recombinant PAFAH2, FP-rhodamine activity probe; inhibition, % at 3.39 µM; 340,000 compounds, 0.99% hits;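 active = inhibition above the mean over all tested compounds plus 3 SD, cut at about 30% in these data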;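 also: inhibitors block probe labeling of enzyme so polarization drops; 0% = enzyme with DMSO and 100% = wells lacking PAFAH2 protein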
An asterisk follows results filed as active. Shown are actives, neighbours in structure and some others; about 2.9% of the full set was active somewhere.

Screening CC(CC(=O)Nc1nc2ccccc2[nH]1)n1ccnc1 (stereo not drawn) returned Fam108B inh 1, PAFAH1B3 FP inh 5, PAFAH1B2 inh 7, PME-1 inh 5, pPAFAH inh 2 and PAFAH2 FP inh 9.
For CCC1CCC(C(=O)NNC(=O)c2cc(-c3ccco3)[nH]n2)CC1 (stereo not drawn) the results were Fam108B inh 6, PAFAH1B3 FP inh 2, PAFAH1B2 inh 2, PME-1 inh 4, pPAFAH inh 31* and PAFAH2 FP inh 7.
Screening Cc1ccc2[nH]c(=O)c(C3C(C#N)=C(N)Oc4c3ccc3cccnc43)cc2c1 (stereo not drawn) returned Fam108B inh 6, PAFAH1B3 FP inh 7, PAFAH1B2 inh 3, PME-1 inh 10, pPAFAH inh 25* and PAFAH2 FP inh 11.
`COc1cccc(CN(CC(=O)NC2CCCCC2)C(=O)c2csnn2)c1` gave Fam108B inh -4, PAFAH1B3 FP inh 1, PAFAH1B2 inh 7, PME-1 inh -5, pPAFAH inh -5 and PAFAH2 FP inh 6.
CNC(=S)N(Cc1ccc(OC)cc1)C1CC(=O)N(c2ccc(Cl)cc2)C1=O (stereo not drawn) was read as Fam108B inh -2, PAFAH1B3 FP inh -3, PAFAH1B2 inh 33*, PME-1 inh -7, pPAFAH inh 3 and PAFAH2 FP inh 1.
Screening Cc1ccc(COC(=O)Cc2coc3cc(O)ccc23)cc1 returned Fam108B inh 0, PAFAH1B3 FP inh 9, PAFAH1B2 inh 4, PME-1 inh -1, pPAFAH inh 4 and PAFAH2 FP inh -6.
Screening CCOc1ccc(NC(C(=O)Nc2cccc(C(C)=O)c2)c2ccccc2)cc1 (stereo not drawn) returned Fam108B inh 6, PAFAH1B3 FP inh -1, PAFAH1B2 inh 2, PME-1 inh 32*, pPAFAH inh 5 and PAFAH2 FP inh -9.
O=C(COC(=O)/C=C/c1ccccc1)NCc1ccc2c(c1)OCO2 was read as PAFAH1B3 FP inh -3, PAFAH1B2 inh 0, pPAFAH inh 6 and PAFAH2 FP inh 14.
Oc1ccc(/C=N/n2c(-c3ccco3)csc2=Nc2cccnc2)c(O)c1 was read as Fam108B inh 5, PAFAH1B3 FP inh 10, PAFAH1B2 inh 9, PME-1 inh 20, pPAFAH inh 19 and PAFAH2 FP inh 10.
CC(=O)Oc1ccc2c(c1)O/C(=C\c1ccncc1)C2=O was read as Fam108B inh 2, PAFAH1B3 FP inh 3, PAFAH1B2 inh 0, PME-1 inh 0, pPAFAH inh 3 and PAFAH2 FP inh -7.
For COc1ccc(/C=N/Nc2nc3ccccc3o2)cc1O the results were Fam108B inh 1, PAFAH1B3 FP inh 4, PAFAH1B2 inh -6, PME-1 inh 48*, pPAFAH inh 4 and PAFAH2 FP inh 16.
Screening S=C(NCC1CCCO1)Nc1ccc(Cl)cc1Cl (stereo not drawn) returned Fam108B inh 0, PAFAH1B3 FP inh 7, PAFAH1B2 inh -1, PME-1 inh -3, pPAFAH inh 4 and PAFAH2 FP inh 0.
`O=C(N/N=C/c1ccc(O)c(Br)c1)c1cc2c(ccc3ccccc32)o1` gave PAFAH1B3 FP inh -4, PAFAH1B2 inh -2 and PAFAH2 FP inh -6.
`Cc1ccc(N2CCN(c3ncccc3[N+](=O)[O-])CC2)c(C)c1` gave Fam108B inh 3, PAFAH1B3 FP inh 12, PAFAH1B2 inh 0, PME-1 inh -1, pPAFAH inh 9 and PAFAH2 FP inh 1.
For COc1ccc(NS(=O)(=O)c2ccc(OC)c(NC(=O)CCC3CCCCC3)c2)cc1 the results were Fam108B inh -15, PAFAH1B3 FP inh 4, PAFAH1B2 inh 10, PME-1 inh 10, pPAFAH inh 29* and PAFAH2 FP inh -6.
Screening COc1ccc(S(=O)(=O)N2CCN(CCOc3ccc(Br)cc3)CC2)cc1OC returned PAFAH1B3 FP inh 12, PAFAH1B2 inh 3, PME-1 inh 2, pPAFAH inh 1 and PAFAH2 FP inh 6.
`CC(C)(C)c1cc(OS(C)(=O)=O)ccc1O` gave Fam108B inh 0, PAFAH1B3 FP inh 7, PAFAH1B2 inh 10, PME-1 inh -4, pPAFAH inh 4 and PAFAH2 FP inh -3.
`COc1ccc(S(=O)(=O)Nc2cccc3c2O[C@H](CN(C)S(=O)(=O)c2cn(C)cn2)[C@@H](C)CN([C@H](C)CO)C3=O)cc1` gave PAFAH1B3 FP inh -3, PAFAH1B2 inh 2, pPAFAH inh -1 and PAFAH2 FP inh -1.
`Cc1cc(C(=O)CSc2nc(N)cc(N)n2)c(C)n1-c1cccc(C(F)(F)F)c1` gave Fam108B inh -1, PAFAH1B3 FP inh 5, PAFAH1B2 inh 0, PME-1 inh 29*, pPAFAH inh 6 and PAFAH2 FP inh -5.
Screening O=C(CN1CCN(S(=O)(=O)c2ccc(Br)cc2)CC1)N/N=C/c1ccncc1 returned Fam108B inh -1, PAFAH1B3 FP inh 8, PAFAH1B2 inh 29*, PME-1 inh 15, pPAFAH inh -7 and PAFAH2 FP inh -6.
`CC(C)C(OC(=O)c1nsc(Cl)c1Cl)C(=O)NCc1ccccc1` (stereo not drawn) gave Fam108B inh 0, PAFAH1B3 FP inh 6, PAFAH1B2 inh 5, PME-1 inh 1, pPAFAH inh 26* and PAFAH2 FP inh 11.
COc1cc(/C=N\Nc2nc3ccccc3o2)cc(OC)c1OC was read as Fam108B inh 0, PAFAH1B3 FP inh 1, PAFAH1B2 inh 10, PME-1 inh 29*, pPAFAH inh 8 and PAFAH2 FP inh -1.
`CC1(OC(=O)c2cnc3ccccc3n2)C(=O)C=C2C=C(C3CC3)OC=C2C1=O` (stereo not drawn) gave Fam108B inh 48*, PME-1 inh 66* and pPAFAH inh 50*.
`COc1cc(/C=C2\CCCc3c2nc2ccccc2c3C(=O)O)cc([N+](=O)[O-])c1O` gave Fam108B inh 9, PAFAH1B3 FP inh 16, PAFAH1B2 inh 1, PME-1 inh -5, pPAFAH inh 32* and PAFAH2 FP inh 25.
Screening CCOc1ccc(NS(=O)(=O)c2ccc(C(=O)N3CC(C)OC(C)C3)cc2)cc1 (stereo not drawn) returned PAFAH1B3 FP inh 6, PAFAH1B2 inh -3, PME-1 inh -1, pPAFAH inh 29* and PAFAH2 FP inh -3.
COc1cc2c(cc1NC(=O)c1ccncc1)oc1ccccc12 was read as Fam108B inh 0, PAFAH1B3 FP inh -1, PAFAH1B2 inh 1, PME-1 inh -8, pPAFAH inh 2 and PAFAH2 FP inh -5.
`CCC(=O)n1nc(-c2ccc(OC)cc2)nc1N` gave Fam108B inh -4, PAFAH1B3 FP inh 6, PAFAH1B2 inh 2, PME-1 inh -8, pPAFAH inh -3 and PAFAH2 FP inh 11.
For Cc1ccc(CN2CCCC(C(=O)N3CCCC3)C2)cc1 (stereo not drawn) the results were Fam108B inh 1, PAFAH1B3 FP inh 6, PAFAH1B2 inh 1, PME-1 inh -1, pPAFAH inh 4 and PAFAH2 FP inh -2.
